Data reported in PubChem BioAssay (NCI).
Values joined by “and” are separate entries in the source; they are usually repeats but may differ in a detail not shown here. Equal entries are not always repeated. This is part of a sample that, as a whole, favours compounds with a hit. Of some 79,000 tested, about 15% had one in any assay. Unmarked numbers belong to inactive results. Active and inactive are the calls of the source. Rule as the data show it: active = growth inhibition above about 70%; inactive = the rest.

Test: NCI Yeast Anticancer Drug Screen. Data for the mec2-1 strain (AID 157)
Conditions: S. cerevisiae mec2-1 strain, at 50.0 µM, hits give high values
Summary of the method: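 mec2-1 yeast strain, carrying an alteration in DNA damage repair or cell cycle control, was exposed to compounds; growth inhibition was measured relative to vehicle-treated controls.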

Compound	growth inhibition
CC(Cc1ccc(O)cc1)NCC(O)c1ccc(O)c(O)c1 (stereo not given)	15.3%
O=c1[nH]cc(CCl)c(=O)[nH]1	-17.2%
CC1(C)C=C(NC(=O)N2CC2)C(C)(C)N1O	11.3%
Cc1nnnn1C	-11.6%
NNC(=O)c1ccc(N)cc1	-9.75%
Nc1ccccc1C(=O)O	18.4%
Cc1c([N+](=O)[O-])cc(C(C)(C)C)c(O)c1[N+](=O)[O-]	63.1%
C=C(C)C(=O)OCC12CCC(C)=CC1OC1C(=O)C(OC(=O)C(=C)C)C2(C)C12CO2 (stereo not given)	19.9%
CN(C)CCc1ccc(O)cc1	4.2% and 2.8%
O=C(O)C(O)C(O)C(O)C(O)C(O)C(O)CO.[Cd] (stereo not given)	15.2% and 26.5%
CN(C)CCN(C)C.[C-]#[O+].[C-]#[O+].[C-]#[O+].[C-]#[O+].[W+2]	-4.65%
C1CC2OC2CC1C1CO1 (stereo not given)	-3%
COCCCNP(=O)(OC(C)C)OC(C)C	0.85%
[Be]=[Se]	-0.4%
CC(C)(C[N+](=O)[O-])C[N+](=O)[O-]	-34.1%
Cc1cccc(-n2c(C)nc3ccccc3c2=O)c1C	-1.1%
O=[N+]([O-])c1ccc(OCc2ccc(Cl)c(S(=O)(=O)F)c2)c(Cl)c1	-8.3%
COc1ccc([N+](=O)[O-])cc1CNCCCl	24.6%
O=[N+]([O-])c1ccc(O)c(CBr)c1	-5.15%
CC12CCC3C(=CC=C4CC(O)CCC43C)C1CCC2=O (stereo not given)	17.2% and 0.65%

Compound	growth inhibition
Cn1ccnc1C[N-]Cc1nccn1C.O=[N+]([O-])[O-].O=[N+]([O-])[O-].[Cu+2]	7.5%
CN(C)C(=O)C1(c2ccccc2)CCNCC1	-1.7%
O=C1[C@@H]2[C@H](C(=O)N1c1ccccc1)[C@H]1CC[C@H]2N1C(=O)c1ccccc1	17.4%
O=C(O)c1ccc([As](=O)(O)O)cc1[N+](=O)[O-]	-23.1%
CC(=O)CC(C)=O.CC(=O)CC(C)=O.CC(=O)CC(C)=O.[Mn]	-1.45% and -5%
Brc1ccc2nncc(N3CC3)c2c1	-16.6%
CCN(CCCl)c1ccc(NC(=O)c2cc(C(=O)NCCN(C)C)cc(C(=O)Nc3ccc(N(CC)CCCl)cc3)c2)cc1	-23.9%
COc1ccc2c(c1OC)C[C@@H]1c3c(cc4c(c3-2)OCO4)CCN1C	-30.2%
NC(=O)Cc1ccc([As]=O)cc1 (stereo not given)	10.1%
COP(=O)(OC)C(=O)c1ccc(C)cc1	-6.05%
O=C(C1CO1)C(Cl)(Cl)Cl (stereo not given)	-6.85%
C/C=C(\C)C(=O)N[C@@H](c1ccccc1)[C@@H](O)C(=O)OC1C[C@@]2(O)[C@@H](OC(=O)c3ccccc3)[C@@H]3[C@]4(OC(C)=O)CO[C@@H]4C[C@H](O)[C@@]3(C)C(=O)[C@H](OC(C)=O)C(=C1C)C2(C)C (stereo not given in full)	13.6%
Cc1cc(Cl)ccc1NC(=O)/C(CC(=O)CC(c1ccccc1)c1c(O)c2ccccc2oc1=O)=N\O (stereo not given)	-8.4%
O=C1C(=O)c2ccccc2C(O)=C1CN(CCCl)CCCl	17.9%
O=C1NC(=O)C2(O)NC(=O)NC2(O)N1 (stereo not given)	-9.5%
CC(=O)OC1(C(C)=O)CC2(c3ccccc3)OC1(c1ccccc1)c1ccccc12 (stereo not given)	12.1%
C/C1=N\NC(=O)c2ccccc2C(=O)N/N=C(\C)c2cccc1n2.O=[N+]([O-])[O-].[Zn+2]	-7.3%
COP(=O)(OC)C(=O)c1ccccc1	-17.2%
O=Cc1cn(CCCCCCCCCCCCn2cc(C=O)c3ccccc32)c2ccccc12	-10.8%
C=C1CC2CC[C@@]34CC5O[C@@H]6C(O[C@H]7CC[C@H](CC(=O)OC8C(C)C9OC%10C[C@]%11(C[C@@H]%12O[C@]%13(CC(C)[C@@H]%14O[C@H](C(O)CC(O)CO)C[C@@H]%14O%13)CC(C)[C@@H]%12O%11)OC%10CC9O[C@H]8C[C@H]8OC(CC[C@@H]1O2)C[C@@H](C)C8=C)OC7[C@@H]6O3)[C@H]5O4 (stereo not given in full)	91.1% (active)

Test: NCI Yeast Anticancer Drug Screen. Data for the sgs1 mgt1 strain (AID 161);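 also: 0% = growth of cultures given vehicle only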
Conditions: S. cerevisiae sgs1 mgt1 strain, at 50.0 µM, hits give high values
Summary of the method: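 Percent growth inhibition was derived by comparing compound-exposed mutant yeast with vehicle-exposed cultures. The strain carries alterations in DNA damage repair.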

Compound	growth inhibition
CC(Cc1ccc(O)cc1)NCC(O)c1ccc(O)c(O)c1 (stereo not given)	3.4%
O=c1[nH]cc(CCl)c(=O)[nH]1	6.3%
CC1(C)C=C(NC(=O)N2CC2)C(C)(C)N1O	-2%
Cc1nnnn1C	-18.9%
NNC(=O)c1ccc(N)cc1	-8.3%
Nc1ccccc1C(=O)O	0.7%
Cc1c([N+](=O)[O-])cc(C(C)(C)C)c(O)c1[N+](=O)[O-]	72.2% (active)
C=C(C)C(=O)OCC12CCC(C)=CC1OC1C(=O)C(OC(=O)C(=C)C)C2(C)C12CO2 (stereo not given)	-1.15%
CN(C)CCc1ccc(O)cc1	10.1% and -3.15%
O=C(O)C(O)C(O)C(O)C(O)C(O)C(O)CO.[Cd] (stereo not given)	20.2% and 20.4%
CN(C)CCN(C)C.[C-]#[O+].[C-]#[O+].[C-]#[O+].[C-]#[O+].[W+2]	-7.5%
C1CC2OC2CC1C1CO1 (stereo not given)	4.7%
COCCCNP(=O)(OC(C)C)OC(C)C	8.6%
[Be]=[Se]	-2.9%
CC(C)(C[N+](=O)[O-])C[N+](=O)[O-]	15.6%
Cc1cccc(-n2c(C)nc3ccccc3c2=O)c1C	-3.35%
O=[N+]([O-])c1ccc(OCc2ccc(Cl)c(S(=O)(=O)F)c2)c(Cl)c1	29.8%
COc1ccc([N+](=O)[O-])cc1CNCCCl	36.5%
O=[N+]([O-])c1ccc(O)c(CBr)c1	7.55%
CC12CCC3C(=CC=C4CC(O)CCC43C)C1CCC2=O (stereo not given)	18.6% and 10.6%

Compound	growth inhibition
Cn1ccnc1C[N-]Cc1nccn1C.O=[N+]([O-])[O-].O=[N+]([O-])[O-].[Cu+2]	-1.35%
CN(C)C(=O)C1(c2ccccc2)CCNCC1	3.25%
O=C1[C@@H]2[C@H](C(=O)N1c1ccccc1)[C@H]1CC[C@H]2N1C(=O)c1ccccc1	2.2%
O=C(O)c1ccc([As](=O)(O)O)cc1[N+](=O)[O-]	-0.65%
CC(=O)CC(C)=O.CC(=O)CC(C)=O.CC(=O)CC(C)=O.[Mn]	8% and 1.6%
Brc1ccc2nncc(N3CC3)c2c1	4.55%
CCN(CCCl)c1ccc(NC(=O)c2cc(C(=O)NCCN(C)C)cc(C(=O)Nc3ccc(N(CC)CCCl)cc3)c2)cc1	-15.8%
COc1ccc2c(c1OC)C[C@@H]1c3c(cc4c(c3-2)OCO4)CCN1C	-23.6%
NC(=O)Cc1ccc([As]=O)cc1 (stereo not given)	9.05%
COP(=O)(OC)C(=O)c1ccc(C)cc1	1.55%
O=C(C1CO1)C(Cl)(Cl)Cl (stereo not given)	3.8%
C/C=C(\C)C(=O)N[C@@H](c1ccccc1)[C@@H](O)C(=O)OC1C[C@@]2(O)[C@@H](OC(=O)c3ccccc3)[C@@H]3[C@]4(OC(C)=O)CO[C@@H]4C[C@H](O)[C@@]3(C)C(=O)[C@H](OC(C)=O)C(=C1C)C2(C)C (stereo not given in full)	13.8%
Cc1cc(Cl)ccc1NC(=O)/C(CC(=O)CC(c1ccccc1)c1c(O)c2ccccc2oc1=O)=N\O (stereo not given)	3.05%
O=C1C(=O)c2ccccc2C(O)=C1CN(CCCl)CCCl	27.2%
O=C1NC(=O)C2(O)NC(=O)NC2(O)N1 (stereo not given)	3.15%
CC(=O)OC1(C(C)=O)CC2(c3ccccc3)OC1(c1ccccc1)c1ccccc12 (stereo not given)	9%
C/C1=N\NC(=O)c2ccccc2C(=O)N/N=C(\C)c2cccc1n2.O=[N+]([O-])[O-].[Zn+2]	-10.2%
COP(=O)(OC)C(=O)c1ccccc1	-7.8%
O=Cc1cn(CCCCCCCCCCCCn2cc(C=O)c3ccccc32)c2ccccc12	0.25%
C=C1CC2CC[C@@]34CC5O[C@@H]6C(O[C@H]7CC[C@H](CC(=O)OC8C(C)C9OC%10C[C@]%11(C[C@@H]%12O[C@]%13(CC(C)[C@@H]%14O[C@H](C(O)CC(O)CO)C[C@@H]%14O%13)CC(C)[C@@H]%12O%11)OC%10CC9O[C@H]8C[C@H]8OC(CC[C@@H]1O2)C[C@@H](C)C8=C)OC7[C@@H]6O3)[C@H]5O4 (stereo not given in full)	90.6% (active)
